The panel holds about 83,000 compounds, 20% with a hit somewhere; the sample as a whole holds those more often.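 The test compound was applied at a single concentration to cells in 96-well plates for 48 hours, and percent growth was recorded.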 Values without a mark were called inactive. Active and inactive are the calls of the source. How the source made its calls: active means growth percent below 10; inactive means the rest.

Some test systems named below: SK-MEL-2 melanoma; EKVX NSCLC; SN12C renal; UO-31 renal; TK-10 renal; ACHN renal; CAKI-1 renal; CCRF-CEM leukemia; MOLT-4 leukemia; SR leukemia; OVCAR-8 ovarian; OVCAR-5 ovarian; OVCAR-4 ovarian; IGROV1 ovarian; OVCAR-3 ovarian; NCI/ADR-RES ovarian; SK-OV-3 ovarian; HS 578T breast; RPMI-8226 leukemia.
What all share (experiment): NCI-60 one-dose screen, 48 h (100 = growth as untreated, 0 = no growth, -100 = all killed)
What all share (details): 10 µM unless noted

`O=C(NCCOCCOCCNc1cccc2c1C(=O)N(C1CCCNC1=O)C2=O)c1cc2c(o1)C(=O)c1ccccc1C2=O` (stereo unspecified): the growth in the experiment with SK-MEL-2 melanoma is -13.6% (active); in the experiment with EKVX NSCLC, 17.7%; with SN12C renal, -74.3% (active); with UO-31 renal, -19.8% (active); with TK-10 renal, 8.39% (active); with ACHN renal it was 14%. Further, the growth is -10.1% (active) in the experiment on CAKI-1 renal; 14.9% with CCRF-CEM leukemia; 8.89% (active) in the experiment with MOLT-4 leukemia; 13.3% in the experiment with SR leukemia; 3.33% (active) in the experiment with OVCAR-8 ovarian; -84.5% (active) in the experiment with OVCAR-5 ovarian. The growth with OVCAR-4 ovarian was -98.1% (active); with IGROV1 ovarian it was -15.4% (active); with OVCAR-3 ovarian, -25% (active); with NCI/ADR-RES ovarian, 48.6%.
For the compound `O=C1c2cccc3c(-c4ccc(-c5nc6c7ccccc7c7ccccc7c6[nH]5)cc4)ccc(c23)C(=O)N1CCN1CCNCC1`, the growth was 105% in the experiment on SK-MEL-2 melanoma; 97% in the experiment on EKVX NSCLC; 93.4% in the experiment with SN12C renal; 94.2% in the experiment with UO-31 renal; 104% in the experiment on TK-10 renal; 71.7% in the experiment with ACHN renal. The growth was 91.4% with CAKI-1 renal; 37.5% in the experiment on CCRF-CEM leukemia; 53.4% in the experiment on MOLT-4 leukemia; 5.99% (active) in the experiment on SR leukemia; 20.2% with OVCAR-8 ovarian; 108% with OVCAR-5 ovarian. For the same compound, the growth in the experiment on SK-OV-3 ovarian was 102%; in the experiment on IGROV1 ovarian, 72.4%; with OVCAR-3 ovarian, 91.5%; in the experiment with NCI/ADR-RES ovarian, 57.8%.
In the case of `N#C/C(=C\c1ccc(Br)cc1)n1nnc2ccccc21`, the growth was -1.82% (active) with SK-MEL-2 melanoma; 20% in the experiment on EKVX NSCLC; 8.47% (active) with SN12C renal; -13.6% (active) in the experiment with UO-31 renal; 1.55% (active) with TK-10 renal; -16.7% (active) in the experiment with ACHN renal. In addition, the growth with CAKI-1 renal is 1.73% (active); in the experiment with CCRF-CEM leukemia, 8.29% (active); in the experiment with MOLT-4 leukemia it was 9.75% (active); in the experiment on SR leukemia it was 11.7%; with OVCAR-8 ovarian it was 17.3%; with OVCAR-5 ovarian it was 7.66% (active). For the same compound, the growth in the experiment on OVCAR-4 ovarian was 6.76% (active); with IGROV1 ovarian, 1.96% (active); in the experiment on OVCAR-3 ovarian, -31.8% (active); in the experiment on HS 578T breast it was 19.4%; with NCI/ADR-RES ovarian, -6.66% (active).
In the case of `CC(C)(O)c1cccc(F)c1`, the growth with SK-MEL-2 melanoma is 124%; in the experiment on EKVX NSCLC it was 92%; with SN12C renal, 94.7%; in the experiment on UO-31 renal, 88.7%; with TK-10 renal, 109%; in the experiment with ACHN renal it was 99.1%. The growth in the experiment on CAKI-1 renal is 101%; in the experiment on CCRF-CEM leukemia, -41.6% (active); in the experiment with MOLT-4 leukemia, 107%; in the experiment with SR leukemia it was 96.9%; in the experiment on RPMI-8226 leukemia, 103%; in the experiment with OVCAR-8 ovarian it was 107%. Moreover, the growth in the experiment with OVCAR-5 ovarian was 99.3%; in the experiment on SK-OV-3 ovarian it was 135%; in the experiment with IGROV1 ovarian it was 104%; in the experiment on OVCAR-3 ovarian it was 127%; with HS 578T breast it was 103%; with NCI/ADR-RES ovarian, 102%.
As to `N=C(N)c1ccc(-c2ccc(-c3ccc(Cl)cc3Cl)o2)nc1`, the growth with SK-MEL-2 melanoma was 103%; in the experiment with EKVX NSCLC, 95.4%; in the experiment with SN12C renal, -42.8% (active); in the experiment on UO-31 renal it was -16.1% (active); in the experiment on TK-10 renal, 61%; in the experiment on ACHN renal it was 12.3%. For the same compound, the growth in the experiment with CAKI-1 renal was 53.8%; in the experiment on CCRF-CEM leukemia, -12.9% (active); with MOLT-4 leukemia it was 1.62% (active); with SR leukemia, 1.87% (active); with OVCAR-8 ovarian, 1.36% (active); in the experiment on OVCAR-5 ovarian, 77.2%. In addition, the growth with OVCAR-4 ovarian is 22.6%; with IGROV1 ovarian, 25.4%; in the experiment with OVCAR-3 ovarian, -3.34% (active); in the experiment with HS 578T breast, -15.2% (active); with NCI/ADR-RES ovarian, 71.6%.
With `C=C1C(=O)O[C@H]2[C@H]1CC/C(COC(=O)/C=C\C(=O)NCc1ccc(Cn3c(=O)sn(CCCI)c3=O)cc1)=C\CC[C@@]1(C)O[C@@H]21`, the growth was -64.4% (active) in the experiment with SK-MEL-2 melanoma; -58.8% (active) in the experiment with EKVX NSCLC; -90.8% (active) in the experiment on SN12C renal; -100% (active) with UO-31 renal; -79.3% (active) in the experiment on TK-10 renal; -100% (active) in the experiment with ACHN renal. The growth in the experiment with CAKI-1 renal was -78.6% (active); in the experiment on CCRF-CEM leukemia, -21.1% (active); in the experiment on MOLT-4 leukemia, -30% (active); in the experiment with SR leukemia it was -48% (active); with OVCAR-8 ovarian it was -1.28% (active); with OVCAR-5 ovarian, -83.9% (active). Besides, the growth is -89.4% (active) with OVCAR-4 ovarian; 42.9% with SK-OV-3 ovarian; -98.3% (active) with IGROV1 ovarian; -93% (active) with OVCAR-3 ovarian; 1.52% (active) in the experiment on NCI/ADR-RES ovarian.
As to `O[C@H]1CO[C@H]2[C@@H]1OC[C@@H]2Oc1ccc(Nc2ccnc(Nc3ccc(O[C@H]4CO[C@H]5[C@@H]4OC[C@@H]5O)c(Cl)c3)n2)cc1Cl`, the growth with SK-MEL-2 melanoma was 4.23% (active); in the experiment with EKVX NSCLC, 25.2%; with SN12C renal it was -2.74% (active); in the experiment on UO-31 renal, 6.06% (active); in the experiment on TK-10 renal, 28.5%; with ACHN renal it was 20.3%. For the same compound, the growth was 27.3% in the experiment on CAKI-1 renal; 7.39% (active) with CCRF-CEM leukemia; 5.65% (active) in the experiment on MOLT-4 leukemia; 12.2% in the experiment on SR leukemia; 7.77% (active) in the experiment on OVCAR-8 ovarian; 27.6% in the experiment on OVCAR-5 ovarian. Also, the growth is 19.8% with OVCAR-4 ovarian; 19.1% in the experiment with SK-OV-3 ovarian; -2.78% (active) with IGROV1 ovarian; 13.6% in the experiment with OVCAR-3 ovarian; -2.86% (active) with HS 578T breast; 74.1% in the experiment on NCI/ADR-RES ovarian.
Consider `CN1CCN(c2ccc3nc(/N=C/c4ccc5sc(-c6ccc([N+](=O)[O-])cc6)nc5c4)sc3c2)CC1`, for which the growth in the experiment on SK-MEL-2 melanoma was 111%; in the experiment with EKVX NSCLC it was 97.7%; in the experiment with SN12C renal it was 104%; with UO-31 renal it was 92.2%; in the experiment on TK-10 renal it was 101%; with ACHN renal, 108%. In addition, the growth in the experiment with CAKI-1 renal is 108%; in the experiment on CCRF-CEM leukemia, 101%; in the experiment with MOLT-4 leukemia, 108%; in the experiment with SR leukemia it was 91.9%; in the experiment with RPMI-8226 leukemia, 101%; in the experiment with OVCAR-8 ovarian, 99.6%. Further, the growth in the experiment on OVCAR-5 ovarian was 107%; with OVCAR-4 ovarian it was 105%; in the experiment with IGROV1 ovarian, 114%; in the experiment on OVCAR-3 ovarian, 112%; in the experiment on NCI/ADR-RES ovarian, 104%.

For the origin of these results see PubChem BioAssay (NCI).
